Shown are actives, neighbours in structure and some others; about 1.9% of the full set was active somewhere.
FAK inh – inhibitors of human focal adhesion kinase | 97,000 tested, 0.84% active | biochemical FAK kinase activity assay | inhibition, %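 (tested at 7 µM)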 | Q05397; in the data active = inhibition above about 19%
Target sequence (Q05397 whole entry, looked up): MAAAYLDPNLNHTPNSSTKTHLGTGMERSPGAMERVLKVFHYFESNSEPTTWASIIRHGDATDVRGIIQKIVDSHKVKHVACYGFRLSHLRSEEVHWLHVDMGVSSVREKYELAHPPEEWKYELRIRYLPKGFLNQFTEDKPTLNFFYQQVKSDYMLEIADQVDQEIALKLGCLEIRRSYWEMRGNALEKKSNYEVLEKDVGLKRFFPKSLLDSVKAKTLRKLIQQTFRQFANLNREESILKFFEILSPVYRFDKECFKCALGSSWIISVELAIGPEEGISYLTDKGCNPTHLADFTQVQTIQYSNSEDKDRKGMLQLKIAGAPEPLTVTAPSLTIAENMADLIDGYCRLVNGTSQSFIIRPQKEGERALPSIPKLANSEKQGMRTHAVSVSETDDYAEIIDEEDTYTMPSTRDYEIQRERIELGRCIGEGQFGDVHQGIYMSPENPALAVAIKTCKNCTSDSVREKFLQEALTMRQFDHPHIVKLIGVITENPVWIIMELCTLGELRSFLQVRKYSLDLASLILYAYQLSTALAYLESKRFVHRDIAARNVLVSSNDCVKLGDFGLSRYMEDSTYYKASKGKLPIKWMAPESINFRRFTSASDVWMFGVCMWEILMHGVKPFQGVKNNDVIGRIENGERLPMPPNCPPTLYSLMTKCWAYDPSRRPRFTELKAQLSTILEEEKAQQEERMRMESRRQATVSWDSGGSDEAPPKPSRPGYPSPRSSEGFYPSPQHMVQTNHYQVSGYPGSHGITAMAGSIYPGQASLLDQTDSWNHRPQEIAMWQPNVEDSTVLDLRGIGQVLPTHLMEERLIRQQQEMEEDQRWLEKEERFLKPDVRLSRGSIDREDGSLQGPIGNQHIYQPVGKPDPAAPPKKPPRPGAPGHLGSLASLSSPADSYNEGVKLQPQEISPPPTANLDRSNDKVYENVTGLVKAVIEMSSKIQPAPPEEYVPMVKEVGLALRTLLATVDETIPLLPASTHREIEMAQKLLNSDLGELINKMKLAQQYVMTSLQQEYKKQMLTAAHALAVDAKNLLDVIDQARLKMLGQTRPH
sdo1 growth – compounds rescuing growth of sdo1-depleted yeast, bone marrow failure model. S. cerevisiae sdo1-depleted JHY4D growth rescue, OD600 30 h; stronger effect = higher value; pdr5 snq2 efflux-pump mutant strain. 140,000 tested, 0.21% active. z-score at 10 µM. AID 817;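 active = z-score above 3 at both the 24 hr and the 30 hr optical density reads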
GALR2 ag – GALR2 (human) receptor agonism | O43603 | GALR2-expressing cells, agonist activation read-out | activation, % (concentration not given with the values) | 140,000 tested, 0.48% active | AID 803; in the data active = activation above about 5%, passing the limit was not always enough
S1P2 antag – blocks the human S1P2 receptor. O95136. cell-based S1P2 antagonist assay, inhibition at 5 uM. inhibition, % at 5 µM. 97,000 tested, 0.21% active; in the data active = inhibition above about 45%;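 note: CRE beta-lactamase reporter cells expressing human S1P2 stimulated with S1P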
S1P2 agonist – activates the human S1P2 receptor. S1P2-expressing cell line, agonist reporter read-out. activation, % at 4.5 µM. AID 729. 97,000 tested, 0.46% active; in the data active = activation above about 16%
GALR2 antag – blocks the human galanin receptor 2; O43603; inhibition, % at 4 µM; GALR2-expressing cells, antagonist mode; 140,000 tested, 0.39% active;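 note: cells stimulated with galanin 1-16 at roughly its EC80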
GALR2 ag confirm – GALR2 (human) agonism confirmed; GALR2-expressing cells, agonist activation; activation, % at 5.6 µM; 460 tested, 10% active; shares compounds with GALR2 ag; AID 864; in the data active = activation above about 8.4%
BLA act counter – beta-lactamase activation, GALR2 counterscreen; shares compounds with GALR2 ag; 460 tested, 10% active; CHO NFAT-bla reporter, beta-lactamase FRET activation; activation, % at 5.6 µM;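 active = activation above the screen-wide mean activation plus 3 SD, cut at about 8% in these data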
SDO1 rescue DR – SDO1-depleted yeast growth rescue confirmation. 440 tested, 44% active. AID 949. OD recovery (test concentration not listed). shares compounds with sdo1 growth. S. cerevisiae JHY4D (SDO1-depleted) growth rescue, OD600, 30 h; stronger effect = higher value; efflux-deficient strain, SNQ2 and PDR5 mutated;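 active = yeast growth recovered at 30 hours, either rising with dose fitted slope above 0.001 or with average optical density gain above 0.07, some results past the limit were not filed as active; inactive = growth falling with dose or no effect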
GALR2 ant conf – confirmation of human galanin receptor 2 (GALR2) antagonists; GALR2-expressing cells, antagonist mode, inhibition; shares compounds with GALR2 antag; 480 tested, 60% active; inhibition, % at 4 µM;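 note: cells stimulated with galanin at about its EC80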
BLA inhib ctr – counter-screen for GALR2 antagonists: beta-lactamase reporter inhibitors; shares compounds with GALR2 antag; CHO NFAT-BLA reporter, beta-lactamase FRET, thapsigargin-stimulated; inhibition, % at 4.2 µM; 480 tested, 36% active; AID 867;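 active = inhibition above the mean inhibition across tested compounds plus 3 SD, cut at about 27% in these data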
Numbers stand for hits; 0 = inactive; - = not tested or not shown. Cut-off read from the data, not from the text of the source, unless noted: active = inhibition above about 27%; inactive = the rest.

SMILES	FAK inh	sdo1 growth	GALR2 ag	S1P2 antag	S1P2 agonist	GALR2 antag	GALR2 ag confirm	BLA act counter	others
O=C(CN1CCCCC1)Nc1cc(Cl)ccc1Cl	0	0	180	0	0	0	0	0
O=C(Nc1ccc(N2CCOCC2)cc1)c1ccc2nc(-c3ccco3)c(-c3ccco3)nc2c1	0	0	0	0	0	0	-	-
CCOC(=O)CSc1nc2c(sc3ccc([N+](=O)[O-])cc32)c(=O)n1Cc1ccco1	-	0	0	-	-	0	-	-
CSCCC(NC(N)=O)C(=O)NCc1ccc(Cl)cc1 (stereo not given)	0	0	0	0	0	0	-	-
O=C(CCn1c(=O)c2ccccc2n(CC(=O)NCCC2=CCCCC2)c1=O)NCc1ccco1	0	0	86	0	0	0	0	0
Cc1ccc(C)c(OCCCCn2ccnc2)c1	0	0	0	0	0	0	0	0
Cc1ccc2nsnc2c1NC(=O)c1ccc(-c2cc(Cl)ccc2Cl)o1	0	0	0	0	0	37.9	10.7	0	GALR2 ant conf=0;BLA inhib ctr=0
CCOC(=O)COn1c(=O)c[n+]([O-])c2ccccc21	0	0	0	0	0	0	-	-
CCOCCCNC(=O)C(Cc1ccccc1)NC(=O)c1ccco1 (stereo not given)	0	0	0	0	0	0	-	-
O=C(/C(=C(\[O-])c1ccccc1)[n+]1ccc2ccccc2c1)c1ccc(Cl)cc1	-	0	0	-	-	0	-	-
O=C(NNC(=S)NC1CCCCC1)c1sc2ccccc2c1Cl	-	0	0	-	-	0	-	-
CCCCCCc1cc2cc(C(=O)Nc3ccccc3)c(=O)oc2cc1O	-	0	0	-	-	0	-	-
Cc1cc(C)cc(N(CC(=O)Nc2ccccc2C(=O)N2CCOCC2)S(C)(=O)=O)c1	-	0	0	-	-	0	-	-
CC(C)(C)C(=O)NC(=S)NNC(=O)c1sc2ccccc2c1Cl	-	0	100.8	-	-	0	65.5	107.6
Cc1[nH]nc(N=CC2=C(O)CC(C)(C)CC2=O)c1-c1ccccc1	-	0	14.0	0	0	0	0	0
O=C(O)c1ccc(Cn2cc(Cl)cn2)cc1	0	0	0	0	0	0	-	-
CCOC(=O)c1ccc(NC(=S)N2CCSC2c2ccc(Cl)cc2)cc1 (stereo not given)	-	0	8.8	-	-	0	9.4	18.1
N#Cc1cc(Cl)c(N2CCOCC2)cc1C#N	0	0	0	0	0	0	-	-
Cc1cc(C(=O)CN2C(=O)c3cccc(N)c3C2=O)c(C)n1Cc1cccs1	0	0	0	0	0	0	0	0
CC(NC(=O)Nc1ccc(Cl)c(Cl)c1)C(c1ccccc1)N1CCOCC1 (stereo not given)	-	0	8.7	-	-	0	0	25
COc1cc(-c2nc(-c3ccc4c(c3)-c3ccccc3S4(=O)=O)c(-c3ccccc3)[nH]2)cc(OC)c1O	0	0	0	0	0	0	-	-
CCCn1nnc(NC(=S)NC(=O)c2cccs2)n1	-	0	0	-	-	0	-	-
O=C(CSc1nc2c([nH]c3ccccc32)c(=O)n1-c1cccc(Cl)c1)N1CCOCC1	0	0	13	0	0	0	0	0
O=S(=O)(Nc1ccc2c(c1)OCO2)c1ccccc1	0	0	34	0	0	0	0	0
CCOC(=O)C(NC(=O)c1ccccc1)=C(C)C	0	0	0	0	0	0	0	0
SMILES	FAK inh	sdo1 growth	GALR2 ag	S1P2 antag	S1P2 agonist	GALR2 antag	GALR2 ag confirm	BLA act counter	others
COc1cc(/C=N/NC(=O)Nc2cccc3nsnc23)cc(OC)c1OC	0	0	0	0	0	0	-	-
O=[N+]([O-])c1ccc(-n2nncc2-c2ccc(Cl)cc2)cc1	0	0	0	0	0	0	-	-
Cc1ccc(OCc2nn3c(-c4ccco4)nnc3s2)cc1	0	0	0	0	0	0	-	-
COC(=O)C1=CN(CC2CCCO2)C=C(C(=O)OC)C1c1ccccc1C(F)(F)F (stereo not given)	0	0	11.9	0	0	0	0	0
Cc1ccc(S(=O)(=O)c2cc3cc(Br)ccc3oc2=O)cc1	-	0	0	-	-	0	-	-
O=C(CN1C(=O)C2C3c4ccccc4C(c4ccccc43)C2C1=O)Nc1ccccc1C(=O)O (stereo not given)	-	0	0	-	-	0	-	-
CCCCCCc1cc2cc(S(=O)(=O)c3ccc(C)cc3)c(=O)oc2cc1O	-	0	45	-	-	0	15	42
CC1(C)CC(=O)C2=C(C1)Nc1ncnn1C2c1ccccn1 (stereo not given)	0	0	23	0	0	0	0	0
Cc1cccc(NC(=O)CSc2nc3ccccc3c3nc(CCc4c(C)n[nH]c4C)nn23)c1	0	0	0	0	0	0	-	-
Cc1cc(C)n(-c2nc(N(c3ccccc3)c3ccccc3)nc(-n3nc(C)cc3C)n2)n1	0	0	0	0	0	0	-	-
CN1C(=O)/C(=C/c2ccccc2OCc2cccc(F)c2)NC1=S	0	0	146	0	0	0	0	0
Cc1cc(C(F)(F)F)nn1CC(=O)N1CCOCC1	0	0	0	0	0	0	-	-
COc1ccc(CN(C(=S)Nc2ccccc2)C2CC(=O)N(c3ccccc3)C2=O)cc1 (stereo not given)	-	0	0	-	-	0	-	-
Cc1ccc(NC(=O)/C(=C\c2cccs2)NC(=O)c2ccccc2)cc1	-	0	0	-	-	0	-	-
CC(=O)Nc1ccc(Sc2ncccc2C(=O)Nc2ccc(OC(F)(F)F)cc2)cn1	0	0	22	0	0	0	16	43
O=C(NCc1ccco1)c1cccc(F)c1	0	0	0	0	0	0	0	0
O=c1cc(NCc2ccccc2)nc2n1CCCS2	-	0	0	-	-	0	-	-
COc1cccc(/C=N/NC(=O)CCc2c(C)n[nH]c2C)c1	0	0	14.1	0	0	0	0	0
CCOC(=O)c1cccc(NC(=O)CSc2nnc(COc3ccccc3C)o2)c1	0	0	0	0	0	0	-	-	SDO1 rescue DR=0
CCOc1ccc(CCNC(=O)c2cc3sccc3n2CC)cc1OCC	0	0	0	0	0	0	-	-
CN=Cc1c(NC)nc2c(C)cccn2c1=O	0	0	0	0	0	0	-	-
O=C(O)C(Cc1ccccc1)N1Cc2ccccc2C1=O (stereo not given)	0	0	0	0	0	0	0	0
O=C(CSc1ncnc2c1oc1ccccc12)Nc1ccccc1F	0	0	0	0	0	0	-	-	SDO1 rescue DR=0
O=C(O)C1CC(O)CN1C(=O)c1ccco1 (stereo not given)	0	0	0	0	0	0	-	-
CCOc1cc(/C=C2/C(=O)N(c3ccccc3)N=C2C)ccc1OC(=O)c1ccco1	0	0	136	0	0	0	0	0
